Inhibition data for 100 compounds are collected here from PubChem BioAssay AID743126 (The Scripps Research Institute Molecular Screening Center, 2013).

The structures appear in SMILES notation. Out of some 370,000 compounds screened, about 2,100 (0.57%) were called active. What follows is part of a selection rich in actives, with near analogues and random picks from the rest. A number with no mark means an inactive call.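 Rule for the calls: active = inhibition above mean plus 3 SD of compounds lying within the high and low control bounds (cut at about 19% in these data); inactive = the rest.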

For the assay, the target named is Group 3 secretory phospholipase A2 (Homo sapiens) (UniProt Q9NZ20). The experiment in a line: HGIII-sPLA2 enzyme inhibition – biochemical, QFRET, BODIPY PC-A2 liposome substrate, primary screen (AID 743126).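 Note: 0% = median of test compound wells and 100% = no enzyme DMSO wells.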 Particulars: QFRET BODIPY PC-A2 liposome hydrolysis, fluorescence; at 12.2 µM; stronger effect = higher value.
Sequence of Group 3 secretory phospholipase A2 (Homo sapiens) (Q9NZ20 whole entry, looked up): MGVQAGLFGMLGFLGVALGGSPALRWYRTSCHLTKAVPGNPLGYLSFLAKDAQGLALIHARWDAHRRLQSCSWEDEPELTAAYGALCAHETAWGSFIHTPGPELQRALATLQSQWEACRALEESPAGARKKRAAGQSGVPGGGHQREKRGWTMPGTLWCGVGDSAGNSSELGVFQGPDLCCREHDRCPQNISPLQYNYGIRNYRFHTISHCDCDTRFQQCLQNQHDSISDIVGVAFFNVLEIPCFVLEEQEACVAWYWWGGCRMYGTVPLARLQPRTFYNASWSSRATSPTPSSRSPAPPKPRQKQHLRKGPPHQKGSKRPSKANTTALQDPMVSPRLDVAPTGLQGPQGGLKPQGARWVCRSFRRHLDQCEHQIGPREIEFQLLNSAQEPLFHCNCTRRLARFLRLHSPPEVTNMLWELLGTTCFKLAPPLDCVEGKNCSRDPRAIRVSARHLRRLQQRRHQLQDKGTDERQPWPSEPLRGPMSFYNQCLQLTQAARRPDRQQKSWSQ
A word on the inhibition: it is the relative decrease from the control value, in per cent. `O=C1CCC2(CCC(c3ccc(Cl)cc3)CC2)N1CCO` (stereo not given): the inhibition was 7.89%.
As for `COC(=O)CC1CCc2cc(C)cc(C(CC(C)C)NC(=O)[C@H](CC(C)C)NC(=O)OCc3ccccc3)c2O1` (stereo not given in full), the inhibition was -3.39%.
Then `O=S1(=O)c2ccc(Br)cc2OC[C@@H](Cc2ccccc2)N1Cc1cn(Cc2ccco2)nn1`, with -4.54%; and `CCOC(=O)C(=O)N(Cc1ccccc1)c1ccccc1C(=O)Nc1cc(OC)ccc1OC`, with -2.65%.
Then `COc1cccc(NC(C)=[N+](C)CCNS(=O)(=O)c2ccc(Cl)cc2)c1`, with 22.1% (active).
To `C=CCn1c(SCc2ccccc2)nc2c1c(=O)[nH]c(=O)n2C` belongs -4.25%; to `O=C(CN1CCN(c2ccc(O)cc2)CC1)Nc1ccc(-c2ccccc2)cc1`, 2.26%; to `CCCOc1ccc(Oc2c(Cl)cnn(Cc3cccc4ccccc34)c2=O)cc1`, 3.84%.
Take `N#CC1(Nc2ccc3c4c(cccc24)CC3)CCCCC1`: the inhibition was -35.6%.
Then `O=C(NCC(=O)N1CCN(c2ncc(C(F)(F)F)cc2Cl)CC1)c1ccc(Br)o1`, with -1.88%.
To `O=C(CCCCCN1C(=O)C2C3C=CC(C3)C2C1=O)Nc1ccccn1` (stereo not given) belongs -2.55%; to `S=c1[nH]nc(-c2ccco2)n1/N=C/c1ccccc1`, 19.3% (active); to `O=C(CC(=O)N/N=C\c1cccc(Cl)c1Cl)NCc1ccccc1`, -20.8%.
Take `O=c1cnnc(Nc2ccccc2)[nH]1`: the inhibition was 6.17%.
Then `CC1CCN(C(=S)NC2CC3CCC2C3)CC1` (stereo not given), with 14.4%; and `COC(=O)C1CN(Cc2cn(Cc3ccc(F)cc3)nn2)CCS(=O)(=O)N1Cc1ccc(Cl)cc1` (stereo not given), with -11.8%; and `CC[C@]1(O)CC2CN(CCc3c([nH]c4ccccc34)[C@@](C(=O)OC)(c3cc4c(cc3OC)N(C=O)[C@H]3[C@@](O)(C(=O)OC)[C@H](OC(C)=O)[C@]5(CC)C=CCN6CC[C@]43[C@@H]65)C2)C1` (stereo not given in full), with 13.5%.
In the case of `Cc1nn(CCOc2ccccc2)c(=O)n1-c1ccccc1F`, the inhibition is 3.1%.
With `C[C@@H](NC(=O)c1ccccc1OCC(=O)Nc1ccc(I)cc1)C(=O)N(C)Cc1ccccc1`, the inhibition was -8.83%.
To `CCCCNC(=O)C[C@H]1C(=O)N(Cc2ccc(OC)cc2)C2=CCCC[C@@]21C(=O)OCC` belongs 12.9%; to `CC(NS(=O)(=O)c1ccc(OCC(=O)N2CCCC2)cc1)c1ccccc1` (stereo not given), 5.02%; to `Cc1nnc(Sc2nc3c(c(=O)[nH]c(=O)n3C)n2Cc2ccccc2)s1`, 19.7% (active).
In the case of `COc1ccc(OCC(=O)NCCc2ccc(S(N)(=O)=O)cc2)cc1`, the inhibition is 0.5%.
To `CC(C)OC(=O)c1ccc(NCc2cc(O)ccc2O)cc1Cl` belongs 32.5% (active).
Regarding `CC(C)CC(=O)NC(=S)NNC(=O)c1cccc([N+](=O)[O-])c1`, the inhibition is 24.2% (active).
Turning to `COc1cccc2c(C)c(C(=O)O)[nH]c12`, the inhibition is -1.9%.
Then `O=C(COc1ccc(S(=O)(=O)NCCc2ccccc2)cc1)N1CCCC1`, with -5.12%.
Take `O=C(/C=C/c1c(Cl)cccc1Cl)NCc1ccccc1`: the inhibition was 20% (active).
Turning to `CCOc1ccc(/C=N\NC(=O)c2c(C)nc3cc(C)ccn23)cc1`, the inhibition was 1.86%.
Then `CSc1ccc(C=Nn2c(-c3ccc(F)cc3)n[nH]c2=S)cc1`, with 6.63%.
`COc1ccccc1C(=O)CSc1nnc(-c2ccccn2)n1-c1ccccc1`: the inhibition was -16.8%.
To `CCOC(=O)CNC(=O)/C=C/c1c(Cl)cccc1Cl` belongs -5.13%; to `Cc1cccc(C(=O)Nc2c(-c3ccc(F)cc3)nc3ncccn23)c1`, -0.59%; to `O=C1CC(c2ccc3c(c2)OCO3)N=C2N(CC3CC3)C/C(=C/c3ccccc3)N12` (stereo not given), -10.4%.
In the case of `COC(=O)c1ccccc1-n1cc(COC(=O)NCCc2ccccc2)nn1`, the inhibition is 6.94%.
To `Cn1c2c(c(=O)n(C)c1=O)[C@@H]1c3c(ccc4ccccc34)OC[C@@H]1CO2` belongs 1.04%; to `O=C(Nc1cccc(F)c1)c1cc(-c2ccco2)nc2ccccc12`, 23.6% (active).
To `CN1[C@H](Cc2ccccc2)COc2cccc(N3CCSCC3)c2S1(=O)=O` belongs -2.69%.
In the case of `Cc1ccc(-c2csc(NNC(=O)c3ccccc3)n2)cc1`, the inhibition is 41.2% (active).
With `C/C(=N\NS(=O)(=O)c1cccc([N+](=O)[O-])c1)c1cc2ccccc2o1`, the inhibition was 3.51%.
Then `CC(=O)c1cc(C#N)c(N2CC(C)OC(C)C2)nc1C` (stereo not given), with 10.2%; and `O=S1(=O)c2c(cccc2N2CCSCC2)Oc2ccccc2CN1Cc1cn(Cc2ccc(F)cc2)nn1`, with 2.55%; and `O=S(=O)(NC1CC2CCC1C2)c1ccc(Cl)cc1` (stereo not given), with -4.6%.
To `C=C(C)C#CC(Cc1ccccc1)N(CC1CC1)/C(N)=N/C(=O)OCc1ccccc1` (stereo not given) belongs 7.88%.
Then `O=C(CSc1nc2ccccc2n1Cc1ccccc1)NNC(=S)Nc1ccccc1`, with 34.3% (active); and `COc1ccc(CSc2nnc(SCC(=O)Nc3ccccc3C(F)(F)F)s2)cc1`, with -11.2%.
Turning to `CS(=O)(=O)c1sc(C(=O)NC(=S)Nc2ccc(OC(F)(F)F)cc2)c2c1C=CCC2`, the inhibition is 9.81%.
To `CCC(C)[C@@H](C(=O)OC)N(CCc1cn(Cc2ccccc2)nn1)S(=O)(=O)c1ccccc1Br` (stereo not given in full) belongs -21.7%; to `Cc1cc(C)n(-c2nc(C(F)(F)F)nc3ccccc23)n1`, 1.7%; to `C=CCn1c(-c2ccc3[nH]c(C)c(C)c3c2)n[nH]c1=S`, -0.35%.
Then `CCOC(=O)C1=C(C)NC2=C(C(=O)CC(C)(C)C2)C1c1ccc2c(c1)OCO2` (stereo not given), with 14.4%; and `COc1ccc(Cl)cc1C(=O)NNC(=S)NC1CCCC1`, with 26.5% (active).
To `Cc1cccc(N2CCN(C(=O)c3ccccc3NC(=O)C3CCCCC3C(=O)O)CC2)c1` (stereo not given) belongs 7.57%; to `CCOC(=O)C(C)n1cnc2c(nnn2-c2ccc(F)cc2)c1=O` (stereo not given), 10.8%; to `CCOc1ccc(NS(=O)(=O)c2ccc(C)c(C(N)=O)c2)cc1`, 2.14%.
As for `COc1ccc(N2CCN(CCNS(=O)(=O)c3ccc(Cl)s3)CC2)cc1`, the inhibition was 0.02%.
As for `C=CCn1c(SCC(N)=O)nnc1-c1ccccc1OC`, the inhibition is 6.66%.
To `CCCCN1CCN(C(=O)c2ccc3c(c2)NC(=O)C(C)(C)O3)CC1` belongs 5.11%; to `Cc1nc2ccc(C(=O)N3CCN(C(=O)C(C)(C)C)CC3)cc2n1C1CCCC1`, 3.1%; to `Cc1ccccc1CS(=O)(=O)Cc1ccc(C(=O)Nc2ccc(Cl)cc2)o1`, -4.56%.
To `O=C1C(=O)N(Cc2ccc(-c3ccsc3)cc2)c2ccc(OC(F)(F)F)cc21` belongs 26% (active).
Regarding `CC(C)=CCCC1(C)C=Cc2c(ccc3c2[nH]c2cc(O)c(C)cc23)O1` (stereo not given), the inhibition was 22.9% (active).
`CN(CC(=O)Nc1ccc(N2CCOCC2)cc1)CC(=O)Nc1ccccc1[N+](=O)[O-]`: the inhibition was 20.6% (active).
`COC(=O)[C@]12C[C@H](CC(=O)NCc3cccc4ccccc34)C(=O)N(CCc3ccc(OC)c(OC)c3)C1=C[C@H](C1CCCC1)O[C@@H]2C`: the inhibition is -20.3%.
On to `Brc1ccccc1C1Nc2cccc3cccc(c23)N1`, for which the inhibition was 27.1% (active).
To `CC(C)(C)CC(=O)Nc1nc(C(N)Cc2ccc(C(F)(F)F)cc2)cs1` (stereo not given) belongs 6.39%; to `COc1ccc(Cn2cc(CN3[C@@H](CC(C)C)COc4cc(Br)ccc4S3(=O)=O)nn2)cc1`, 6.77%.
Then `N#Cc1ccccc1OC[C@@H](O)CN1CCC(C(O)(c2ccccc2)c2ccccc2)CC1`, with -25.3%; and `Cc1cccc(N2CCN(c3ccc(NC(=O)/C=C\C(=O)O)cc3)CC2)c1`, with 20.7% (active); and `COc1ccc([C@H]2OC(=O)C[C@H]2C(=O)N2CCN(c3ccccc3F)CC2)cc1OC`, with -0.35%.
On to `COc1ccccc1OCc1nnc(SCC(N)=O)n1-c1ccccc1`, for which the inhibition is 1.71%.
To `COc1ccc(C2CC(c3ccc(Cl)cc3Cl)Nc3nc(N)nn32)cc1OC` (stereo not given) belongs 0.41%.
Then `COc1cc(OC)cc(C2=Cc3ccccc3C(CC(=O)c3ccco3)N2c2ccc(-c3cnc(OC)nc3)cc2)c1` (stereo not given), with 20.3% (active).
Regarding `CCOC12CC(C)(C)CC(C)(CC3=C1C(=O)CC(C)(C)C3)C2` (stereo not given), the inhibition is 24.1% (active).
Then `O=C(CNS(=O)(=O)c1ccccc1F)N1CCN(c2ccccn2)CC1`, with 5.26%; and `COc1cccc2c1OCC1COc3c(c(=O)n(C)c(=O)n3C)C21` (stereo not given), with 8%; and `O=C(NNC(=S)NC1CC2CCC1C2)c1ccc(Cl)cc1` (stereo not given), with 19.4% (active).
To `COC(=O)c1cc(S(=O)(=O)N2CCN(c3ccccc3C)CC2)cn1C` belongs 1.56%; to `Nc1ccc2[nH]c(=S)sc2c1`, 1.91%; to `CCOC(=O)C1CCN(C(=O)C(C)(C)NC(=O)Nc2ccccc2Cl)CC1`, 0.81%.
To `Cc1ccc(-n2c(COc3ccccc3)nnc2SCC(=O)Nc2ccc3c(c2)OCCO3)cc1` belongs -18.3%.
In the case of `NC(=O)C1(C(N)=O)OC1c1ccc(Cl)cc1Cl` (stereo not given), the inhibition was -4.76%.
To `O=C(NNC(=S)NCCCN1CCOCC1)c1ccncc1` belongs -1.42%; to `CCCNC(=O)Nc1ccc2c(c1)C(=O)N(C)[C@H]1CC[C@H](CC(=O)NCC3CCCCC3)O[C@@H]1CO2`, -24.2%.
To `O=C(c1ccc2c(c1)C(=O)N(Cc1ccncc1)C2=O)N1CCN(S(=O)(=O)c2ccc(OC(F)(F)F)cc2)CC1` belongs 0.57%; to `CC(=O)c1nnn(-c2ccc(Cl)cc2C#N)c1C`, 21.4% (active); to `O=C(NC1CCCCN(Cc2cccc(C(F)(F)F)c2)C1=O)c1ccccc1I` (stereo not given), -1.99%.
For the compound `CN(C)c1ccc(NC(=O)NC2CCCCN(Cc3ccc(Cl)cc3)C2=O)cc1` (stereo not given), the inhibition is 20.4% (active).
Then `O=C(NNC(=O)C1C2CCC(C2)C1C(=O)O)c1ccc(Cl)cc1` (stereo not given), with 4.75%; and `N#CCC[C@H]1CC[C@]2(CCCN(Cc3ccc(Cl)cc3)C2)O1`, with 5.78%; and `Cc1cccc(-n2cnc(C(=O)Nc3cccnc3)c2)n1`, with 8.64%.
Consider `C=C(C)C#CC(Cc1ccccc1)NCC1CC1` (stereo not given), for which the inhibition is 4.73%.
Take `CSc1ccc(NC(=O)N2CC(C)OC(C)C2)cc1` (stereo not given): the inhibition was 10.2%.
Then `O=C(CSc1nc2ccccc2n1Cc1ccccc1Cl)N/N=C\c1c[nH]c2ccccc12`, with -20.9%; and `COc1ccc(C#CCNCc2ccc(OC)cc2OC)cc1`, with 12.6%; and `C=CCN1C(C(=O)OC)CN(Cc2cn(Cc3ccccc3)nn2)CCS1(=O)=O` (stereo not given), with 1.48%.
To `CC(=O)/C(=N\Nc1ccc(Cl)cc1Cl)Sc1cccc2cccnc12` belongs 20.9% (active); to `COC(=O)[C@]12C[C@H](CC(=O)N3CCOCC3)C(=O)N(Cc3ccc(Cl)cc3Cl)C1=C[C@H](COCc1ccccc1)O[C@@H]2C`, -3.17%; to `CCOc1ccc(-n2c(SCC(=O)Nc3cc(C)c(NC(=O)c4ccccc4)cc3OC)nnc2-c2cccs2)cc1`, -11.7%.
In the case of `COc1ccc(-n2c(SCC(=O)Nc3ccc4cn[nH]c4c3)nnc2-c2cccnc2)cc1`, the inhibition was 3.42%.
